Screening results: PubChem BioAssay, several laboratories
Most compounds without a hit are left out; they make up all but 2.4% or so of the library.
A3A deaminase = inhibitors of human APOBEC3A DNA deaminase. inhibition, % at 20 µM. recombinant A3A, FAM/TAMRA ssDNA deamination fluorescence. P31941. AID 493011. 330,000 tested, 0.41% active;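 active = at least 40% inhibition at 20 µM here, with at most 30% in a related deaminase screen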;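 note: plate controls were A3A with DMSO for no effect and wells lacking A3A enzyme for full effect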
ADAM17 inh = inhibits human ADAM17; P78536; recombinant ADAM17, EDANS/DABCYL FRET peptide cleavage; inhibition, % at 6.95 µM; 370,000 tested, 0.83% active; AID 720648;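 active = inhibition above the mean of compounds lying between control limits plus 3 SD, set per campaign, cut at about 8.5% in these data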;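 note: 0% = DMSO-only wells as the low control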
ADAM10 inh = inhibitors of human ADAM10; AID 720582; recombinant ADAM10, EDANS/DABCYL FRET peptide cleavage, 3 h; 370,000 tested, 0.62% active; O14672; inhibition, % at 7 µM;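 active = inhibition above a per-campaign cutoff equal to the mean of compounds falling between control-based bounds plus 3 SD, cut at about 20% in these data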;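 note: 0% = DMSO wells while the 100% control is not disclosed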
NRP1-CendR mod = modulators of CendR peptide binding to human neuropilin-1; FAM-RPARPAR peptide binding to NRP-1, fluorescence polarization; inhibition, % at 25 µM; 360,000 tested, 0.85% active; AID 602438;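 active = inhibition or corrected inhibition above about 18%, plus a signal ratio from 0.5 to 1.5, limit read from the data, passing the limit was not always enough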
A3G deaminase = APOBEC3G (human) deaminase inhibition; 330,000 tested, 0.28% active; inhibition, % at 20 µM; Q9HC16; recombinant A3G, ssDNA deamination FAM/TAMRA fluorescence;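 active = inhibition of at least 40% at 20 µM, with no more than 30% in the related APOBEC3A deaminase screen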;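 note: plate controls were DMSO wells with A3G for no effect and wells lacking A3G enzyme for full effect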
ADAM10 confirm = human ADAM10 inhibition, confirmation. 2,100 tested, 1% active. shares compounds with ADAM10 inh. ADAM10 QFRET peptide cleavage, EDANS fluorescence. inhibition, % at 6.95 µM. AID 743208;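 active = inhibition above about 20% chosen separately for each screening run, limit read from the data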;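 note: 0% = DMSO wells and 100% = marimastat wells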
ADAM17 counter = counter-screen for ADAM10 exosite inhibitors: inhibitors of human ADAM17; shares compounds with ADAM10 inh; ADAM17 QFRET peptide cleavage, EDANS fluorescence; inhibition, % at 6.95 µM; 2,100 tested, 0.5% active;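 active = mean triplicate inhibition above the solvent-only control wells' mean plus 3 SD, cut at about 12% in these data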;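 note: 0% = DMSO wells and 100% = marimastat wells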
ADAM10 counter = ADAM10 inhibition, counter-screen for ADAM17 exosite hits. 2,900 tested, 47% active. inhibition, % at 6.95 µM. shares compounds with ADAM17 inh. recombinant ADAM10, EDANS/DABCYL FRET peptide cleavage, 3 h;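 active = mean inhibition over the triplicate runs exceeds the activity threshold set in the earlier primary screen, cut at about 20% in these data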;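 note: 0% = DMSO wells and 100% = marimastat wells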
ADAM17 confirm = confirmation of inhibitors of human ADAM17; recombinant ADAM17, EDANS/DABCYL QFRET peptide cleavage; inhibition, % at 6.95 µM; 2,900 tested, 65% active; AID 743257; shares compounds with ADAM17 inh;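 active = mean inhibition across replicates above the hit cutoff set in the primary screen, cut at about 8.5% in these data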;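 note: 0% = DMSO wells and 100% = marimastat wells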
An asterisk follows results filed as active.

How did CC(C)C1S/C(=N/N=C/c2cccs2)NC1=O (centres undefined) do in these assays?
A3A deaminase: -5.4; ADAM17 inh: 9.4*; ADAM10 inh: 28.6*; NRP1-CendR mod: 0.0; A3G deaminase: -8.0; ADAM10 confirm: 1.1; ADAM17 counter: 0.4; ADAM10 counter: 8.1; ADAM17 confirm: 4.8

Results for OC(c1cccc(Cl)c1)c1ncc(-c2cccc(C(F)(F)F)c2)[nH]1 (centres undefined) ?
ADAM17 inh: 9.2*; ADAM10 inh: 29.3*; NRP1-CendR mod: -4.2; ADAM10 confirm: 1.6; ADAM17 counter: 0.6; ADAM10 counter: 23.3*; ADAM17 confirm: 14.1*

How did COc1cc(NC(=S)NCCC(c2ccccc2)c2ccccc2)cc(OC)c1 do in these assays?
A3A deaminase: -2.6; ADAM17 inh: 11.6*; ADAM10 inh: 22.9*; NRP1-CendR mod: -7.0; A3G deaminase: -5.3; ADAM10 confirm: 9.1; ADAM17 counter: 1.9; ADAM10 counter: 20.2*; ADAM17 confirm: 12.6*

How did COc1ccc(S(=O)(=O)Nc2ccc(Nc3ccccc3)cc2)cc1 do in these assays?
A3A deaminase: -2.0; ADAM17 inh: 12.2*; ADAM10 inh: 21.0*; NRP1-CendR mod: -8.9; A3G deaminase: -4.8; ADAM10 confirm: 7.3; ADAM17 counter: 1.4; ADAM10 counter: 12.9; ADAM17 confirm: 11.1*

Results for CC(C)(C)c1ccc(-c2cc(-c3ccccc3O)[nH]n2)cc1 ?
A3A deaminase: -0.1; ADAM17 inh: 16.5*; ADAM10 inh: 33.9*; NRP1-CendR mod: -6.6; A3G deaminase: 20.5; ADAM10 confirm: 11.0; ADAM17 counter: 3.6; ADAM10 counter: 22.0*; ADAM17 confirm: 10.6*

What do the screens show for `COC(=O)[C@]12C[C@H](CC(=O)NCc3ccc(OC)c(OC)c3)C(=O)N(Cc3cccc4ccccc34)C1=C[C@H](C(C)(C)C)O[C@@H]2C`?
ADAM17 inh: 8.8*; ADAM10 inh: 19.9*; ADAM10 confirm: 6.5; ADAM17 counter: 2.9; ADAM10 counter: 29.0*; ADAM17 confirm: 21.9*

What do the screens show for `CN[C@H]1C[C@H]2c3[nH]c4c(-c5cccc(C)c5)cccc4c3CCN2C[C@H]1[C@H](C)O`?
ADAM17 inh: -6.2; ADAM10 inh: -23.5

What do the screens show for `CC1=[N+](C)N(c2ccccc2)C(=O)C1N=Cc1c(Cl)cccc1Cl` (centres undefined)?
A3A deaminase: -3.5; ADAM17 inh: 0.1; ADAM10 inh: -5.1; NRP1-CendR mod: 3.9; A3G deaminase: -8.3

How did Cc1cccc(C(O)c2ncc(-c3cccc(C(F)(F)F)c3)[nH]2)c1C (centres undefined) do in these assays?
ADAM17 inh: 14.7*; ADAM10 inh: 22.5*; NRP1-CendR mod: -0.7; ADAM10 confirm: 1.9; ADAM17 counter: -0.2; ADAM10 counter: 4.7; ADAM17 confirm: 7.1

How did O=C(Nc1cccc(Cl)c1)N1CCN2C(=O)c3ccccc3C12c1ccccc1 (centres undefined) do in these assays?
A3A deaminase: -6.2; ADAM17 inh: 11.1*; ADAM10 inh: 22.5*; NRP1-CendR mod: -12.2; A3G deaminase: -10.0; ADAM10 confirm: 3.4; ADAM17 counter: 1.3; ADAM10 counter: 20.4*; ADAM17 confirm: 11.5*

How did COC(=O)[C@]12C[C@H](CC(=O)NCCC(C)C)C(=O)N(Cc3ccc4c(c3)OCO4)C1=C[C@H](C(C)(C)C)O[C@@H]2C do in these assays?
ADAM17 inh: 1.4; ADAM10 inh: 10.6

What do the screens show for `CCN(CC)S(=O)(=O)c1cccc(C(=O)Oc2cccc(NC(=O)c3cccs3)c2)c1`?
A3A deaminase: -2.6; ADAM17 inh: 9.3*; ADAM10 inh: 27.0*; NRP1-CendR mod: -5.1; A3G deaminase: -9.1; ADAM10 confirm: 8.1; ADAM17 counter: 2.9; ADAM10 counter: 22.3*; ADAM17 confirm: 13.2*

What do the screens show for `COc1cc(OC)cc(C(C)c2ccc(-c3ccccc3)cc2)c1` (centres undefined)?
ADAM17 inh: -3.3; ADAM10 inh: -5.7

How did Nc1ccc2ccc(NS(=O)(=O)N3CCCCC3)cc2c1 do in these assays?
ADAM17 inh: -23.1; ADAM10 inh: -92.3

What do the screens show for `Cc1cc([N+](=O)[O-])nn1CC(=O)N/N=C/c1ccccc1F`?
A3A deaminase: -3.6; ADAM17 inh: -1.7; ADAM10 inh: -10.1; NRP1-CendR mod: -3.7; A3G deaminase: -7.6

How did CCCCOCCCNC(=O)C[C@@H]1C[C@@]2(C(=O)OC)CC(C)(C)CC=C2N(Cc2cccc3ccccc23)C1=O do in these assays?
ADAM17 inh: 13.4*; ADAM10 inh: 21.6*; NRP1-CendR mod: 2.5; ADAM10 confirm: 7.5; ADAM17 counter: 1.9; ADAM10 counter: 27.4*; ADAM17 confirm: 16.4*

What do the screens show for `C[C@H](CO)N1C[C@H](C)[C@@H](CN(C)C(=O)Nc2ccc(C(F)(F)F)cc2)Oc2c(NS(=O)(=O)c3ccc(F)cc3)cccc2C1=O`?
A3A deaminase: -1.2; ADAM17 inh: 5.2; ADAM10 inh: 10.3; NRP1-CendR mod: -9.4; A3G deaminase: -5.8

Results for CS(=O)(=O)c1ccc(-c2nn[nH]n2)cc1 ?
A3A deaminase: -5.5; ADAM17 inh: -5.4; ADAM10 inh: -3.4; NRP1-CendR mod: -5.4; A3G deaminase: -4.9

Results for CC(C)c1c(C(=O)N/N=C/c2cccc3ccccc23)nnn1-c1nonc1N ?
A3A deaminase: 4.2; ADAM17 inh: 10.0*; ADAM10 inh: 20.4*; NRP1-CendR mod: 0.7; A3G deaminase: 1.5; ADAM10 confirm: 12.5; ADAM17 counter: 6.0; ADAM10 counter: 26.8*; ADAM17 confirm: 19.9*

How did Cc1nc2ccccc2c(=O)[nH]1 do in these assays?
A3A deaminase: -4.3; ADAM17 inh: -0.5; ADAM10 inh: -4.8; NRP1-CendR mod: 4.1; A3G deaminase: -8.3

Results for Cc1cc(C)c(CSc2ncc(-c3ccc([N+](=O)[O-])cc3)[nH]2)c(C)c1 ?
A3A deaminase: -1.1; ADAM17 inh: 11.0*; ADAM10 inh: 34.4*; NRP1-CendR mod: -15.8; A3G deaminase: -3.6; ADAM10 confirm: 12.0; ADAM17 counter: 4.0; ADAM10 counter: 41.1*; ADAM17 confirm: 23.3*
